Data published in the supplement of paper PMC6555819.

Key:
Assay in all cases: PBM binding z-score (relative to random genomic background probes); higher = stronger binding; sequences stand for … in GC…GCGATTGACAGCGTAGAATGAAGG
[1] = test system: PPARg:RXRa DBDmut IVT, anti-RXR (DBD mutation: RXRa K156A/R161A, NR concentration 270 nM, RXRa partner concentration 90 nM)
Procedure, shortened: (§1)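 Random background probes are the reference for binding z-scores. These scores derive from regression-normalized fluorescence on custom Agilent 4×180K protein-binding microarrays incubated 1 h with ligand-free nuclear receptor dimers. Binding was detected with antibodies against each partner (one per run).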

[2] = test system: PPARg:RXRa IVT, anti-PPARg (NR concentration 270 nM, RXRa partner concentration 90 nM)
Procedure, shortened: as §1

[3] = test system: PPARg DBDmut:RXRa IVT, anti-PPARg (DBD mutation: PPARg1 K132A/R137A, NR concentration 270 nM, RXRa partner concentration 90 nM)
Procedure, shortened: as §1

[4] = test system: PPARg DBDmut IVT, anti-PPARg (DBD mutation: PPARg1 K132A/R137A, NR concentration 270 nM)
Procedure, shortened: as §1

[5] = test system: PPARg homodimer (NR concentration 180 nM)
Procedure, shortened: as §1

[6] = test system: PXR:RXRa (NR concentration 270 nM, RXRa partner concentration 90 nM)
Procedure, shortened: as §1

[7] = test system: PXR homodimer (NR concentration 270 nM)
Procedure, shortened: as §1

[8] = test system: RARa:RXR (NR concentration 270 nM, RXRa partner concentration 90 nM)
Procedure, shortened: as §1

[9] = test system: RARa homodimer (NR concentration 270 nM)
Procedure, shortened: as §1

[10] = test system: RARb:RXRa (NR concentration 270 nM, RXRa partner concentration 90 nM)
Procedure, shortened: as §1

[11] = test system: RARb homodimer (NR concentration 270 nM)
Procedure, shortened: as §1

[12] = test system: RARg:RXRa (NR concentration 270 nM, RXRa partner concentration 90 nM)
Procedure, shortened: as §1

[13] = test system: RARg homodimer (NR concentration 270 nM)
Procedure, shortened: as §1

[14] = test system: RXRa DBDmut IVT, anti-RXR (DBD mutation: RXRa K156A/R161A, NR concentration 90 nM)
Procedure, shortened: as §1

[15] = test system: RXRa homodimer (NR concentration 180 nM)
Procedure, shortened: as §1

[16] = test system: THRa:RXRa (NR concentration 90 nM, RXRa partner concentration 90 nM)
Procedure, shortened: as §1

[17] = test system: THRa homodimer (NR concentration 90 nM)
Procedure, shortened: as §1

[18] = test system: VDR homodimer (NR concentration 270 nM)
Procedure, shortened: as §1

Row | Sequence | PBM binding z-score [1] | PBM binding z-score [2] | PBM binding z-score [3] | PBM binding z-score [4] | PBM binding z-score [5] | PBM binding z-score [6] | PBM binding z-score [7] | PBM binding z-score [8] | PBM binding z-score [9] | PBM binding z-score [10] | PBM binding z-score [11] | PBM binding z-score [12] | PBM binding z-score [13] | PBM binding z-score [14] | PBM binding z-score [15] | PBM binding z-score [16] | PBM binding z-score [17] | PBM binding z-score [18]
1 | TCTATTAGTTGGAGGGCAACCGACGAGTCCGTTT | 1.97 | 0.996 | 0.0745 | -0.289 | 1.04 | 1.08 | 1.11 | 0.737 | 0.176 | 1.35 | 1.31 | 0.442 | 0.781 | 1.47 | 0.834 | 0.528 | 0.592 | 1.86
2 | AGTAGTTGGTCAGCTGAGGTCACACACAATTCGG | 1.18 | 2.65 | 0.554 | 0.308 | 3.34 | 5.41 | 2.54 | 4.6 | 1.53 | 3.63 | 4.45 | 4.21 | 4.62 | 1.36 | 4.2 | 4.88 | 5 | 3.98
3 | GCTGCTAGGTCAGGTTGGTCCGCTAACGGGTACG | 2.43 | 2.33 | -0.695 | -0.237 | 0.526 | 0.421 | -0.826 | 0.786 | -0.467 | 3.27 | 2.4 | 2.29 | 3.46 | 0.513 | 0.839 | 2.36 | 0.57 | -0.0405
4 | CTACCAAGGTGAACAAGGTCGTTGAATACTATTC | 2.52 | 2.79 | 0.336 | 0.338 | 0.802 | 2.75 | 2.05 | 2.46 | 0.109 | 2.03 | 2.13 | 1.97 | 1.95 | 1.24 | 1.98 | 3.25 | 1.83 | 2.1
5 | CTCTAAAGGTCGGTTGAGGTGAGTATACGGATAA | 0.506 | 1.04 | 0.0568 | 0.0389 | 1.04 | 3.48 | 0.187 | 2.31 | -0.146 | 3.31 | 2.4 | 3.06 | 3.15 | 1.52 | 2.44 | 5.16 | 1.17 | 0.546
6 | CTACCTAGGTGAACAAGGTCGTTGATTACTATTC | 4.5 | 3.81 | 0.734 | 0.335 | 1.52 | 2.25 | 1.14 | 1.95 | 0.759 | 1.5 | 1.73 | 1.31 | 0.8 | 1.27 | 1.34 | 2.67 | 1.54 | 2.12
7 | ATATATAGGTTAAGGGTCATTCAGGTTGGTTCGC | 7.29 | 7.49 | 2.46 | 2.9 | 4.36 | 5.67 | 3.53 | 6.57 | 3.52 | 3.92 | 4.27 | 4.98 | 4.04 | 2.17 | 6.8 | 3.86 | 2.03 | 4.9
8 | ACTAGCAGGCCAAGTTAGGGTCACTCAAACAAAG | 0.489 | 1.32 | 0.153 | -0.603 | 1.07 | 3 | 0.292 | 3.73 | -0.482 | 2.86 | 3.53 | 4.02 | 2.89 | -0.159 | 3.35 | 4.14 | 2.34 | 1.18
9 | ACAGACAGGTGATGAAGGTGACTCAGGCTATCAT | 0.111 | 0.845 | 0.651 | 0.382 | 0.791 | 0.114 | 0.191 | 0.48 | 0.471 | 0.728 | 1.34 | 0.646 | 0.55 | -0.283 | 0.581 | 1.01 | -0.00476 | -0.102
10 | TGAACGAGGTTATAAGATCAGGGAACGTTGCAAA | 0.0481 | 1.09 | 0.721 | 0.611 | 0.735 | 0.661 | -0.0458 | 1.31 | -0.0844 | 1.18 | 0.253 | 1.53 | 1.1 | 0.444 | 2.02 | 1.43 | -0.282 | 0.372
11 | AGTCAAAGTTCACTAGGTACCGTAAGATTCAGCT | 1.61 | 3.48 | 1.07 | 0.221 | 2.63 | 4.09 | 3.98 | 2.9 | 1.09 | 4.74 | 3.6 | 4.92 | 5.92 | 4.36 | 3.75 | 1.65 | -0.132 | 3.97
12 | CCTAGTTGGTCAGCAGGTCACACACCGGATATGA | 1.7 | 2.95 | -0.32 | 0.126 | 2.23 | 2.42 | 0.562 | 3.23 | 1.34 | 2.75 | 3.43 | 3.52 | 3.44 | 0.217 | 3.16 | 2.77 | 1.35 | 1.05
13 | AGTCAAAGTTCTGGACGAGGTAACGTAAAGCACG | -0.983 | 0.272 | 0.288 | 0.0438 | -0.146 | -0.238 | -0.479 | 0.0945 | 0.0553 | 0.168 | -0.148 | 0.171 | 0.32 | -0.639 | 0.0678 | 1.41 | 0.761 | -0.322
14 | ATCTCTAGGTAAAGATAGTTCAGTCAATGCAAAT | 2.07 | 1.73 | 0.964 | 1 | 0.843 | 1.05 | 0.38 | 0.522 | 0.556 | 0.692 | 0.999 | 0.494 | 0.808 | 0.26 | 0.151 | 0.889 | -0.0396 | 0.66
15 | GGTATTAGTTGAAAGGGCAACCGAATGATTCTCG | 0.803 | 1.67 | 1.15 | 0.67 | 2.69 | 1.23 | 1.44 | 1.88 | 2.51 | 2.42 | 2.53 | 1.76 | 1.81 | 0.965 | 1.5 | 1.08 | 0.579 | 1.23
16 | TGTCAAAGTTCAAAGGGAACGTAAGTATCCACAC | -0.458 | 3.95 | 2.37 | 1.56 | 4.11 | 4.92 | 4.8 | 4.2 | 1.6 | 4.93 | 3.12 | 5.56 | 5.38 | 4.04 | 4.94 | 2.06 | -0.715 | 4.05
